Screens from PubChem BioAssay.
Pemphigus Ab inh – inhibitors of pemphigus antibody binding to DSG3, primary screen, biochemical, bead-based, flow cytometry, scFv-GFP | Desmoglein-3 (Homo sapiens), P32926 | DSG3-coupled beads, scFv-anti-DSG3-GFP binding; active compounds read low | binding (percent of control), % at 10 µM | 0.48% of 310,000 active;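 active = binding more than 3 SD below its plate's average and above zero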;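 also: hits lower antibody fragment binding to DSG3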
ADAM17 inh – ADAM17 inhibitors, primary screen, biochemical, QFRET | 0.83% of 370,000 active | Disintegrin and metalloproteinase domain-containing protein 17 (Homo sapiens), P78536 | AID 720648, 2013 | recombinant ADAM17, EDANS/DABCYL FRET peptide cleavage | inhibition, % at 6.95 µM;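 active = inhibition above the mean of compounds lying between control limits plus 3 SD, set per campaign, cut at about 8.5% in these data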
MPTP block – mitochondrial permeability transition pore inhibitors, primary screen, biochemical, isolated mouse mitochondria, absorbance; 1.4% of 360,000 active; inhibition, % at 10 µM; AID 602449, 2012; Ca2+ swelling absorbance, 30 min;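 active = inhibition of 50% or more, scaled per plate between neutral and stimulator controls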
rCAG binder – binders of r(CAG) RNA repeats, primary screen, biochemical, fluorescence; r(CAG) RNA repeat, TO-PRO-1 dye displacement fluorescence; 1.3% of 370,000 active; AID 651821, 2012; inhibition, % at 3 µM;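 active = inhibition above the plate cutoff, the mean of all test compounds on that plate plus 3 SD, cut at about 35% in these data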;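 also: higher means more dye released from RNA so lower well fluorescence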
proKLK7 act – proKLK7 zymogen activators, primary screen, biochemical, fluorescence intensity; purified proKLK7, EDANS-DABCYL substrate fluorescence; 100% is mature enzyme control, 0% vehicle; activation, % at 7 µM; 0.9% of 370,000 active;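 active = activation above the mean of all tested compounds plus 3 SD, computed per campaign excluding outliers beyond control limits, cut at about 13% in these data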
ADAM10 inh – human ADAM10 inhibitors, primary screen, biochemical, QFRET, HTS | 0.62% of 370,000 active | Disintegrin and metalloproteinase domain-containing protein 10 (Homo sapiens), O14672 | inhibition, % at 7 µM | recombinant ADAM10, EDANS/DABCYL FRET peptide cleavage, 3 h | AID 720582, 2013;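 active = inhibition above a per-campaign cutoff equal to the mean of compounds falling between control-based bounds plus 3 SD, cut at about 20% in these data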
Target sequence (O14672 214-748 limits assumed): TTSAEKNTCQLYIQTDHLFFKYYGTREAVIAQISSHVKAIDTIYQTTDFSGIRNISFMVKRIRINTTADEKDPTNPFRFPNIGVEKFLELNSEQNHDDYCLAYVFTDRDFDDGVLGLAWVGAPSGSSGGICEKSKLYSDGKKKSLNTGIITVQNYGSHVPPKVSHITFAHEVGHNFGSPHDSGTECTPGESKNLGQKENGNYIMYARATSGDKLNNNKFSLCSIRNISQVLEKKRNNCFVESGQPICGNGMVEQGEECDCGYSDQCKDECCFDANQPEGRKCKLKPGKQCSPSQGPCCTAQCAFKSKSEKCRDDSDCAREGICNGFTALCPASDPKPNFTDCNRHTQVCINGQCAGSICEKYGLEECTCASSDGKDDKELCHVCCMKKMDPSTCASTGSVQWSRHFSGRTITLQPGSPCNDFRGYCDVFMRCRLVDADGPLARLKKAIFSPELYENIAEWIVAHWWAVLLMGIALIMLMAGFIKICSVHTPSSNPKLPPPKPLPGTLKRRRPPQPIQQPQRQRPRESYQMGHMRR
rCAG binder conf – small molecules binding CAG repeat RNA – biochemical, fluorescence, confirmation; shares compounds with rCAG binder; r(CAG) RNA repeat, TO-PRO-1 dye displacement fluorescence; inhibition, % at 3 µM; 70% of 4,300 active;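 active = inhibition above a per-plate cutoff, the mean inhibition of sample wells plus 3 SD, cut at about 35% in these data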;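 also: loss of TO-PRO-1 fluorescence as compound displaces dye from 1x1 AA loop RNA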
DNA CAG counter – displacement of TO-PRO-1 from CAG DNA duplex, counter-screen for rCAG RNA repeat binder project, biochemical, fluorescence, TO-PRO-1 dye, d(CAG) DNA oligo; shares compounds with rCAG binder; d(CAG) DNA oligo TO-PRO-1 dye displacement; inhibition, % at 3 µM; 94% of 4,300 active;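 active = inhibition above its plate's cutoff, the mean test-well inhibition plus 3 SD, cut at about 4.8% in these data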;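 also: hits displace the dye from DNA and so lower well fluorescence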
dCAG dye DR – inhibitors of DNA CAG/GTC TO-PRO-1 complex, dose response, counter-screen for rCAG RNA repeat binder project, biochemical, fluorescence, TO-PRO-1 dye | shares compounds with rCAG binder | DNA CAG/GTC duplex TO-PRO-1 dye displacement fluorescence | IC50, µM | 20% of 250 active | AID 686960, 2013; in the data active = IC50 below about 10 µM
Large screens that a line does not name were inactive (follow-up assays come after a bar, where shown). In the library only some 4.7% were active in any assay of this set; here they are far more common.

Cc1cc(NS(=O)(=O)c2ccc(NC(=O)c3cc(-c4ccccc4Cl)nc4ccccc34)cc2)no1	rCAG binder 75.2 | rCAG binder conf 72.1 | DNA CAG counter 38.7
O=C(O)COc1ccccc1/C=N/NC(=O)c1cc(-c2ccc(Cl)cc2)nc2ccccc12	rCAG binder 79 | rCAG binder conf 72 | DNA CAG counter 33 | dCAG dye DR inactive
CCOC(=O)C1=NOC(C(=O)NC2CCCC2)(C(=O)c2ccc(OC)cc2)C1 (centres undefined)	none (no result: Pemphigus Ab inh, MPTP block)
COc1ccc(-c2sc3ccc(N4CCOCC4)cc3c2-c2ccc(O)cc2)cc1	none
O=C(c1ccccc1)c1ccc2nc(-c3ccco3)c(-c3ccco3)nc2c1	rCAG binder 42 (no result: Pemphigus Ab inh) | rCAG binder conf 70 | DNA CAG counter 36
Cc1cc(Oc2ccccc2)nc(NCc2ccccc2)n1	none
Cc1ccc(-n2c(O)c(/C=C3/C(c4ccccc4)=Nc4ccccc43)c(=O)[nH]c2=O)cc1	none
CCOC(=O)c1c(NC(=O)CSc2ccccc2C(=O)O)sc(C)c1C	rCAG binder 40 | rCAG binder conf 41 | DNA CAG counter 13
COc1ccc(-c2cn3cccnc3n2)cc1NC(=O)C(C)Oc1ccccc1 (centres undefined)	none (no result: Pemphigus Ab inh)
Cc1ccc(C(=O)Nn2cnc3scc(-c4cccs4)c3c2=O)c(O)c1	rCAG binder 40 | rCAG binder conf inactive | DNA CAG counter 8.7
COC(=O)[C@]12C[C@H](CC(=O)N3CCCC3)C(=O)N(CCC3=CCCCC3)C1=C[C@H](C(C)(C)C)O[C@@H]2C	none (no result: Pemphigus Ab inh, MPTP block)
O=C(O)c1cccc2c1-c1ccccc1/C2=N\Nc1ccccc1	none
N/C(=N\N=C\c1cccc([N+](=O)[O-])c1)c1nonc1N	none
Cc1ccc([C@@H]2CC=C(C(=O)O)[C@H](c3ccccc3F)N2S(=O)(=O)c2ccc(C)cc2)cc1	rCAG binder 61 | rCAG binder conf 55 | DNA CAG counter 21
Cc1ccc(Cl)cc1-c1cc(C(=O)N2CCN(c3ccncc3)CC2)[nH]n1	none (no result: Pemphigus Ab inh)
CC(=C\c1ccccc1)/C=C1/SC(=S)N(C(C(=O)O)C(C)C)C1=O (centres undefined)	rCAG binder 69 | rCAG binder conf 63 | DNA CAG counter 25
O=C(O)CCCCCN1C(=O)/C(=C/c2cn(-c3ccccc3)nc2-c2cccs2)SC1=S	rCAG binder 56.6 (no result: Pemphigus Ab inh) | rCAG binder conf 69.1 | DNA CAG counter 39.1
NC(=O)C12NC(Cc3ccccc31)c1ccccc12 (centres undefined)	none (no result: Pemphigus Ab inh, MPTP block)
O=C(/C=C/c1cccs1)Nc1ccncc1	none
Cc1cc(Oc2ccccc2)nc(SCC(=O)Nc2ccccc2)n1	none
CC1(C(=O)NS(=O)(=O)c2ccccc2Cl)CCN1C(=O)Cc1cccc2ccccc12 (centres undefined)	none (no result: Pemphigus Ab inh)
Cc1cc(-c2ccco2)n2c(nc3ccccc32)c1C#N	none
N=C1C2=C3Sc4ccccc4N3CCCC2=NN1c1cccc(S(=O)(=O)O)c1	rCAG binder 38 | rCAG binder conf 47 | DNA CAG counter 11
O=C1/C(=C\c2ccco2)NC(=S)N1c1ccccc1	rCAG binder 40 | rCAG binder conf 38 | DNA CAG counter 17
COc1ccc(OCC(=O)O/N=C(\N)c2ccc(OC)cc2)cc1	none
C/C(=N\Nc1c(Cl)c(Cl)nc(C(=O)O)c1Cl)c1ccc(O)cc1	rCAG binder 40 | rCAG binder conf inactive | DNA CAG counter 4.5
O=S(=O)(Nc1cccnc1Cl)c1ccc(-c2ccccc2)cc1	none
COc1ccccc1N1CCN(C(=O)c2ccc3nc(-c4ccco4)c(-c4ccco4)nc3c2)CC1	none (no result: Pemphigus Ab inh)
O=C(O)Cn1nnc(-c2ccc(OCc3ccccc3Cl)cc2)n1	rCAG binder 39 (no result: MPTP block) | rCAG binder conf inactive | DNA CAG counter inactive
Cc1ccc(-c2cc(C(=O)Nc3ccc(S(=O)(=O)Nc4ncccn4)cc3)c3ccccc3n2)cc1	rCAG binder 57.8 | rCAG binder conf 64.4 | DNA CAG counter 20.5
COc1cc(NS(=O)(=O)c2ccc(Nc3nc(-c4cccc([N+](=O)[O-])c4)cs3)cc2)nc(OC)n1	rCAG binder 95 | rCAG binder conf 90 | DNA CAG counter 64
Cc1nc2c(OCc3ccc(C#N)cc3)cccn2c1N(C)Cc1cccs1	none (no result: Pemphigus Ab inh)
CCN(CC)S(=O)(=O)c1ccc(C(=O)Nc2nnc(NC(=S)Nc3ccccc3)s2)cc1	rCAG binder 61 | rCAG binder conf 64 | DNA CAG counter 33
O=C(c1ccc(C#CC2(O)CCCCC2)cc1)N1CCN(Cc2ccccc2)CC1	none
Nc1cc(C(=O)O)ccc1Nc1ccccc1	none (no result: Pemphigus Ab inh)
Cc1ccc(S(=O)(=O)N2C(c3ccc(Cl)c(Cl)c3)CC=C(C(=O)O)C2c2ccc(Cl)cc2)cc1 (centres undefined)	rCAG binder 82.3 (no result: Pemphigus Ab inh) | rCAG binder conf 83.3 | DNA CAG counter 52.0
Cc1ccc(S(=O)(=O)N/N=C/c2cccc([N+](=O)[O-])c2)cc1	none
COc1ccccc1/C=C/C=N/Nc1cccc(C(=O)O)c1	rCAG binder 36 | rCAG binder conf 37 | DNA CAG counter 9.3
COCC(=O)N[C@H]1C[C@@H]2O[C@@H](CO)CC[C@@H]2O[C@@H]1CCc1ccc(-c2ccccc2)cc1	none (no result: Pemphigus Ab inh, MPTP block)
